Source: PubChem BioAssay (NCATS)
Inconclusive results are not listed. Active and inactive are the calls of the source. Calls come from the whole dose curve; as a rule, active = well fitted curve in the direction sought with a large enough effect; inconclusive = small, poorly fitted or top-dose-only effect, or another doubt; inactive = no such curve, though single readings can be large; an effect the other way counts as inactive or inconclusive. Where a SMILES comes first, the peptide text is derived from it.

Key:
[1] = target: Glutathione peroxidase 1 (Homo sapiens) (UniProt P07203); assay: Primary qHTS Assay for Inhibitors of Recombinant Selenoprotein Glutathione Peroxidase 1 (GPX1) (AID 1845191); note: nearly all actives have a fitted effect of over 65% in size; for activity, negative = inhibition: % is set by controls: 0 for no effect and ±100 for the full control effect
Glutathione peroxidase 1 (Homo sapiens), sequence (P07203 whole entry, looked up): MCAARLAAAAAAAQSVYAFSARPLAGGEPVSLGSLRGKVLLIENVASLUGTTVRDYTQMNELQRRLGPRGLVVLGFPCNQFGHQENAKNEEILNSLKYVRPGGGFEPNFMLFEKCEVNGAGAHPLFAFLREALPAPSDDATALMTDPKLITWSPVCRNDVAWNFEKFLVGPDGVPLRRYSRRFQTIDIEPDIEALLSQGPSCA
In short: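 GPX1 10 nM, GR 100 nM, GSH 1 mM, NADPH 0.5 mM, CHP 0.5 mM (final). 30-min cpd preincubation, RT. Ex340/Em450 read t=0, t=15 min.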

[2] = target: Phospholipid hydroperoxide glutathione peroxidase GPX4 (Homo sapiens) (UniProt P36969); assay: Primary qHTS Assay for Inhibitors of Recombinant Selenoprotein Glutathione Peroxidase 4 (GPX4) (AID 1845192); note: nearly all actives have a fitted effect of over 65% in size; for activity change, negative = inhibition: series mostly up to about 50 µM; % is set by controls: 0 for no effect and ±100 for the full control effect
Phospholipid hydroperoxide glutathione peroxidase GPX4 (Homo sapiens), sequence (P36969 whole entry, looked up): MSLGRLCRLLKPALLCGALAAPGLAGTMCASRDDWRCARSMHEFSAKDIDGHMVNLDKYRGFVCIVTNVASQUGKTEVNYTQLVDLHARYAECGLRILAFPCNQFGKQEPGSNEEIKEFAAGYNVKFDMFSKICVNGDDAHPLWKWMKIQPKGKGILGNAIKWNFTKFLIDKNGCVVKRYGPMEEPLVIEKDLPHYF
In short: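 qHTS, GR-coupled: GPX4 200 nM + cpd 30 min RT → GSH 1 mM, NADPH 0.5 mM, GR 100 nM → CHP 0.5 mM start; fluor 340/450 at t0 and t15 min; no-enzyme wells as control.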

[3] = target: Luciferin 4-monooxygenase (Photinus pyralis) (UniProt P08659); assay: Primary firefly luciferase (FLuc) qHTS assay for identification of artifact compounds. (AID 1845220); note: nearly all actives have a fitted effect of over 60% in size;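 for activity change, negative = inhibition: series mostly up to about 54 µM; plate controls were DMSO vehicle for no effect and no enzyme for full effect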
In short: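 qHTS, 15 min compound preincubation with substrate (10 uM luciferin, 10 uM ATP) at RT, then 10 nM FLuc; 5 min; luminescence; % inhibition vs no-enzyme/DMSO controls, 4-parameter Hill fit.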

[4] = Primary fluorescence-based thiol-reactive (MSTI) qHTS assay for identification of artifact compounds. (AID 1845221); note: nearly all actives have a fitted effect of over 65% in size; note: potency is the fitted concentration of half-maximal effect;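 for activity change, negative = thiol reactive: series mostly up to about 54 µM; thiol-reactive compounds lower the probe fluorescence signal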
In short: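 One-hour, room-temperature, dark incubation of compound with 4 uM MSTI in PBS (pH 7.4, 2% DMSO) precedes a fluorescence read at 525 nm excitation, 598 nm emission; Hill-equation fitting yields concentration-response values.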

[5] = test system: Nanoluciferase (engineered Oplophorus gracilirostris luciferase); assay: Primary Nanoluciferase (NLuc) qHTS assay for identification of artifact compounds. (AID 1845222); note: series mostly up to about 54 µM
In short: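 Luminescence read-out of secreted NLuc in S16 cell conditioned medium (1:55); compounds tested with 15 min RT preincubation, then Nano-Glo substrate 1:100, 5 min. % inhibition vs no-enzyme and DMSO controls, 4-parameter Hill fit.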

Cc1cc(C)c(S(=O)(=O)N(Cc2ccc(-c3cccc(S(C)(=O)=O)c3)cc2)Cc2ccc(C(F)(F)F)o2)c(C)c1
inactive: Potency [1] | Potency [2] | Potency [3] | Potency [4] | Potency [5]

CC(C)=CCCC1(C)Oc2cc3c(c4c2C2C(O4)C(C)(O)CCC21)CN(C(CCC(=O)O)C(=O)O)C3=O (stereo not given)
inactive: Potency [1] | Potency [2] | Potency [3] | Potency [4] | Potency [5]

CCn1c2ccccc2c2cc(CNC)ccc21
inactive: Potency [1] | Potency [2] | Potency [3] | Potency [4] | Potency [5]

O=C(O[C@H]1[C@@H]2C=CO[C@@H](O[C@@H]3O[C@H](CO)[C@@H](O)[C@H](O)[C@H]3O)[C@@H]2[C@@]2(CO)O[C@@H]12)c1ccc(O)c(O)c1
active: Potency [4] 3.27 µM
inactive: Potency [1] | Potency [2] | Potency [3] | Potency [5]

COc1cc(C[C@H]2COC(=O)[C@@H]2Cc2ccc(O)c(OC)c2)ccc1O
active: Potency [4] 14.7 µM
inactive: Potency [1] | Potency [2] | Potency [3] | Potency [5]

CC(=O)OC[C@@]12[C@@H](OC(C)=O)C[C@@H](C)[C@](C)([C@@H]3C[C@H]4C=CO[C@H]4O3)[C@H]1CCC[C@]21CO1
inactive: Potency [1] | Potency [2] | Potency [3] | Potency [4] | Potency [5]

COC1=CC(=O)O[C@@H](CCc2ccccc2)[C@@H]1O
inactive: Potency [1] | Potency [2] | Potency [3] | Potency [4] | Potency [5]

C[C@@H]1C(=O)O[C@H]2[C@H]1CC[C@@]1(C)C(=O)C=C[C@](C)(O)[C@H]21
active: Potency [4] 21.2 µM
inactive: Potency [1] | Potency [2] | Potency [3] | Potency [5]

CC1=C2[C@@H]([C@H](C)CC[C@H]2/C=C(\C)C(=O)O)[C@H](O)C1
inactive: Potency [1] | Potency [2] | Potency [3] | Potency [4] | Potency [5]

CC(C)CC(=O)O[C@@H]1OC=C(CO[C@@H]2O[C@H](CO[C@@H]3O[C@H](CO)[C@@H](O)[C@H](O)[C@H]3O)[C@@H](O)[C@H](O)[C@H]2O)[C@H]2C[C@H](O)[C@@H](CO)[C@@H]12
inactive: Potency [1] | Potency [2] | Potency [3] | Potency [4] | Potency [5]

C[C@@H]1CC[C@]2(C(=O)O)CC[C@]3(C)C(=CCC4[C@]5(C)C(CC[C@]43C)C(C)(C)[C@@H](O)[C@H](O)[C@@H]5O)C2[C@]1(C)O (stereo not given in full)
inactive: Potency [1] | Potency [2] | Potency [3] | Potency [4] | Potency [5]

COC12CC3C(C(C)C1=CC(=O)O2)C(O)C(OC(C)=O)C1C(C)(C)C(OC(C)=O)CCC31C (stereo not given)
inactive: Potency [1] | Potency [2] | Potency [3] | Potency [4] | Potency [5]

CC1CCC2(C)C(CC(O)C(O)C23CO3)C1(C)CCC1=CC(=O)OC1O (stereo not given)
inactive: Potency [1] | Potency [2] | Potency [3] | Potency [4] | Potency [5]

C=CC(C)(O)CC/C=C(\C)C(=O)OC1CC2(C(=O)O)CCC3(C)C(=CCC4C5(C)CCC(OC6OC(COC7OCC(O)C(O)C7O)C(O)C(OC7OCC(O)C(O)C7O)C6OC6OC(CO)C(O)C(O)C6OC6OCC(O)C(O)C6O)C(C)(C)C5CCC43C)C2CC1(C)C (stereo not given)
inactive: outcome [1] inactive [at 9.52 µM] | activity change, negative = inhibition [2] -6.88% [at 9.73 µM] | outcome [3] inactive [at 11.6 µM] | activity change, negative = thiol reactive [4] 122% [at 11.5 µM] | activity, negative = inhibition [5] 2.64% [at 11.6 µM]

CC[C@H]1OC(=O)[C@H](C)[C@@H](OC2C[C@@](C)(OC)[C@@H](O)[C@H](C)O2)[C@H](C)[C@@H](OC2O[C@H](C)C[C@H](NC)[C@H]2O)[C@](C)(O)C[C@@H](C)CN(C)[C@H](C)[C@@H](O)[C@]1(C)O (stereo not given in full)
inactive: Potency [1] | Potency [2] | Potency [3] | Potency [4] | Potency [5]

CC(=O)O[C@H]1C[C@@H]2[C@]3(CC[C@]4(C)[C@@H](C5(C)CCC(C(C)(C)O)O5)[C@@H](O)C[C@@]24C)C[C@@]32CC[C@H](O[C@@H]3OC[C@@H](O)[C@H](O)[C@H]3O)C(C)(C)[C@H]12 (stereo not given in full)
inactive: Potency [1] | Potency [2] | Potency [3] | Potency [4] | Potency [5]

Cc1nn(C)c(COc2ccc(N3CCN(S(=O)(=O)N(C)C)CC3)cc2)c1-c1cccc2c(CCCOc3cccc4ccccc34)c(C(=O)O)n(CCN3CCOCC3)c12
inactive: Potency [1] | Potency [2] | Potency [3] | Potency [4] | Potency [5]

C=CC(C)(O)CC/C=C(\C)C(=O)OCC1OC(OC2CCC3(C)C(CCC4(C)C3CC=C3C5CC(C)(C)C(O)CC5(C(=O)O)CCC34C)C2(C)C)C(O)C(OC2OC(CO)C(O)C(OC3OC(CO)C(O)C(OC4OC(COC5OC(CO)C(O)C(O)C5O)C(O)C(O)C4O)C3O)C2O)C1O (stereo not given)
inactive: outcome [1] inactive [at 9.52 µM] | outcome [2] inactive [at 9.73 µM] | outcome [3] inactive [at 11.6 µM] | activity change, negative = thiol reactive [4] 67.6% [at 11.5 µM] | activity, negative = inhibition [5] 4.87% [at 11.6 µM]

CNC(=O)c1ccc2cc([C@@]3(O)CCn4cncc43)ccc2c1
inactive: Potency [1] | Potency [2] | Potency [3] | Potency [4] | Potency [5]

COc1c(C(CC(C)C)OC(C)=O)ccc(Oc2c(O)cc(C)cc2/C=C/C(C)=O)c1C(=O)O (stereo not given)
active: Potency [4] 4.62 µM
inactive: Potency [1] | Potency [2] | Potency [3] | Potency [5]

C[C@@H](O)[C@H](N)C(=O)N1CCC[C@H]1C(=O)N1CCC[C@H]1C(=O)N[C@H](C(N)=O)[C@@H](C)O (H-TPPT-NH2)
inactive: outcome [1] inactive [at 9.52 µM] | activity change, negative = inhibition [2] 2.51% [at 9.73 µM] | activity change, negative = inhibition [3] 3.24% [at 11.6 µM] | activity change, negative = thiol reactive [4] -5.11% [at 11.5 µM] | activity, negative = inhibition [5] 4.97% [at 11.6 µM]

C=CC(C)(C)C12CC3C(=O)NC(Cc4cnc[nH]4)C(=O)N3C1Nc1ccccc12 (stereo not given)
inactive: Potency [1] | Potency [2] | Potency [3] | Potency [4] | Potency [5]
